Sampled rows, rich in hits. Any-hit rate of the full collection: about 1.4%.
MEX-5 binding: MEX-5 zinc finger RNA-binding disruptors – biochemical, C. elegans, fluorescence polarization, MLPCN library, primary screen; Zinc finger protein mex-5 (Caenorhabditis elegans), Q9XUB2; MEX-5/FITC-TCR2 RNA binding; active compounds read low; activity score (negative = inhibition of binding), % at 10 µM; 0.38% of 300,000 active;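 active = inhibition past about -25% in most replicates, and total fluorescence under double the plate's negative control median, limit read from the data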
GLD-1 RNA inh: GLD-1/TGE RNA complex disruptors, primary screen, biochemical, fluorescence polarization | Female germline-specific tumor suppressor gld-1 (Caenorhabditis elegans), Q17339 | AID 2280, 2010 | inhibition, % at 5.96 µM | 0.44% of 320,000 active | purified GLD-1 + fluorescein TGE RNA;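 active = percent inhibition above a per-plate cutoff, the plate mean of test compounds plus 3 SD, cut at about 30% in these data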
eLon inh: inhibitors of E. coli Lon protease, primary screen, biochemical, fluorescence polarization. purified E. coli Lon protease. inhibition, % at 7.94 µM. 0.42% of 360,000 active. AID 602123, 2011; in the data active = inhibition above about 13%, passing the limit was not always enough
MCL1 BIM primary: inhibitors of MCL1 binding to BIM-BH3, primary screen, biochemical, fluorescence polarization; Induced myeloid leukemia cell differentiation protein Mcl-1 (Homo sapiens), Q07820; GST-MCL1 / FITC-Bim-BH3 fluorescence polarization; inhibition, % at 10.9 µM; 0.68% of 320,000 active;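 active = inhibition above the mean inhibition of all tested compounds plus 3 SD, set per campaign, cut at about 40% in these data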;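 also: higher means more loss of mP so more displacement of Bim peptide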
Bcl-xL primary: inhibitors of human Bcl-xL, primary screen, biochemical, fluorescence polarization, HTS; Bcl-2-like protein 1 (Homo sapiens), Q07817; GST-Bcl-xL / FITC-Bim BH3 peptide fluorescence polarization; inhibition, % at 10.9 µM; 0.7% of 320,000 active; AID 2129, 2009;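 active = inhibition above the mean of all tested compounds plus 3 SD, cutoff set per campaign, cut at about 30% in these data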;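 also: inhibitors lower millipolarization by displacing the labeled peptide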
Target sequence (Q07817 whole entry, looked up): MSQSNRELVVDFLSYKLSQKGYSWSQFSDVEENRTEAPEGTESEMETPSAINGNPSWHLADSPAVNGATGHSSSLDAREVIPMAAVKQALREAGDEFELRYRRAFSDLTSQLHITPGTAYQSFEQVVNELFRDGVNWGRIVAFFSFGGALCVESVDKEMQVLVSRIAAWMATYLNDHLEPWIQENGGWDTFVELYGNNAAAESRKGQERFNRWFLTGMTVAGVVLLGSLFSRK
eLon confirm: E. coli Lon protease inhibitor retest, confirmation, biochemical, fluorescence polarization; purified E. coli Lon; 31% of 1,400 active; inhibition, % at 7.94 µM; shares compounds with eLon inh; in the data active = inhibition above about 16%
Large screens that a line does not name were inactive (follow-up assays come after a bar, where shown).

O=c1oc2ccccc2c(O)c1[C@H]1c2ccc(O)cc2Oc2c1c(=O)oc1ccccc21	eLon inh 18 | eLon confirm 17
CCC(=NCCC(c1ccccc1)c1ccccc1)c1c(O)[nH]c(=O)[nH]c1=O	none
CCC(=NC(C)c1ccccc1)c1c(O)[nH]c(=O)[nH]c1=O (configuration not stated)	eLon inh 21 | eLon confirm inactive
COc1cccc2c1C(=O)c1c(O)c3c(c(O)c1C2=O)CC(O)(C(C)=NO)CC3OC1CC(N)C(O)C(C)O1 (configuration not stated)	eLon inh active (no result: MEX-5 binding, GLD-1 RNA inh, MCL1 BIM primary, Bcl-xL primary) | eLon confirm active
COc1cc(C(=O)NC(=S)N2C[C@H]3C[C@H](C2)c2cccc(=O)n2C3)cc(OC)c1OC	none
C[C@]12CCC3C(CC[C@H]4C[C@H](O)CC[C@]34C)C1C[C@@H](O)[C@H]2O (some centres not stated)	none (no result: MEX-5 binding, GLD-1 RNA inh, MCL1 BIM primary, Bcl-xL primary)

Bioassay records: PubChem BioAssay, several laboratories
